Compound activity: PubChem BioAssay, National Center for Advancing Translational Sciences (NCATS)
VDR inh: inhibitors of human vitamin D receptor; P11473; VDR-SRC2-3 peptide fluorescence polarization, 2 h; Potency, µM, for the others: max response, negative = inhibition, most hits filed as inhibitors; actives 0.93% (n = 400,000); note: % is set by controls: 0 for no effect and ±100 for the full control effect
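Compounds are added to VDR with labelled SRC2-3 coactivator peptide and held 2 h at room temperature. Inhibition of the VDR–peptide interaction is then read as a change in fluorescence polarization.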
PLK1 PBD block: blocks phosphopeptide binding to human PLK1 polo-box domain | P53350 | Plk1 PBD binding of FITC phosphopeptide, fluorescence polarization | Potency, µM, for the others: max response, negative = inhibition, most hits filed as inhibitors | actives 2.8% (n = 360,000); note: series mostly up to about 57 µM; % is set by controls: 0 for no effect and ±100 for the full control effect; nearly all actives have a fitted effect of over 65% in size
Tb PFK block: blocks T. brucei phosphofructokinase; actives 0.17% (n = 330,000); Potency, µM (doses to about 57.5 µM), inactives show at the highest dose activity, negative = inhibition, usual class: inhibitors; O15648; T. brucei PFK, ADP-Glo luminescence;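 note: 0% = uninhibited 1x PFK enzyme wells and -100% = no-enzyme wells; nearly all actives have a fitted effect of over 60% in size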
Target sequence (O15648 whole entry, looked up): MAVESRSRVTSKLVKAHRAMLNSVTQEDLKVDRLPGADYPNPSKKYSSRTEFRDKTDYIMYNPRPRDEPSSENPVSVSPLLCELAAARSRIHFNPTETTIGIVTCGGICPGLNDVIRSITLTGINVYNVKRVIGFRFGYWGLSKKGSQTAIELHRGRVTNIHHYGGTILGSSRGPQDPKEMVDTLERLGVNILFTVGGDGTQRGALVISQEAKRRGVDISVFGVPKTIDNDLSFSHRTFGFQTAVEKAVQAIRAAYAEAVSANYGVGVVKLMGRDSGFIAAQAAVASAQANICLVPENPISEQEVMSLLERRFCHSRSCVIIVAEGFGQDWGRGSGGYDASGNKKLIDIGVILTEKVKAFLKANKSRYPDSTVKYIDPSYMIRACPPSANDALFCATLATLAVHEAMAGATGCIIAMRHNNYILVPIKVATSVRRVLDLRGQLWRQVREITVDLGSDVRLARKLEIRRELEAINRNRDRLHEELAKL
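Luminescent ADP detection (ADP-Glo, two-step: ATP depletion then ADP-to-ATP conversion for luciferase) reported PFK activity after 45 min room-temperature reaction of 1.25 nM enzyme with 0.5 mM F6P and 0.1 mM ATP at pH 8.0.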
TDP1 inh: inhibitors of human tyrosyl-DNA phosphodiesterase TDP1; recombinant TDP1, AlphaScreen DNA substrate cleavage; actives 0.28% (n = 350,000); Potency, µM (doses to about 130 µM), for the others: at the top dose activity change, negative = inhibition, usual class: inhibitors; AID 485290; note: % is set by controls: 0 for no effect and ±100 for the full control effect; nearly all actives have a fitted effect of over 40% in size
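Steps: enzyme plus compound, 15 min RT; add biotin/phosphotyrosine-FITC oligonucleotide (15 nM final), react 5 min; add donor/acceptor beads (10 ug/ml final), 10 min; read AlphaScreen. Tdp1 at 1 nM final.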
S-ASM inh: blocks human secretory acid sphingomyelinase; P17405; placental ASM, HMU-PC fluorogenic substrate, 60 min; Potency, µM (series often up to 57.5 µM), without a hit: top-dose activity change, negative = inhibition, actives largely listed as inhibitors; actives 0.006% (n = 340,000); AID 504937
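Human placenta-derived ASM preincubated with compound 10 min at room temperature, then reacted with 9 uM (final) fluorogenic HMU-PC substrate for 60 min at 37 C. Stop solution raises pH to 10; fluorescence read at Ex 386/Em 447 nm.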
Pin1 inhibitor: human Pin1 inhibition; Pin1 FP peptide displacement, HiFluor488, 10 min; Potency, µM (series often up to 115 µM), for inactives: at the highest dose activity, negative = inhibition, actives largely listed as inhibitors; actives 0.009% (n = 390,000); active = well fitted inhibition curve with a large enough effect in the polarisation, with a control signal flat, not every such curve was filed as active; inconclusive = small, poorly fitted or top-dose-only effect, or effect the other way, or a change in a side signal; inactive = no such curve, though single readings can be large or run the other way; the % refers to the polarisation; note: % is set by controls: 0 for no effect and ±100 for the full control effect
Target sequence (Q13526 whole entry, looked up): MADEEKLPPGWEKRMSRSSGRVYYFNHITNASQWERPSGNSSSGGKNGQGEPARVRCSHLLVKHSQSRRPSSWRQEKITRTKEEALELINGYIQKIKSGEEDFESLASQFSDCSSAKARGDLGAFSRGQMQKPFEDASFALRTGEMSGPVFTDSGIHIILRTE
The depositor's hits bear a star; ? = inconclusive; . = not tested or not shown; ! = not confirmed by another sample; [ ] = another dose, or the depositor's remark. Rows were chosen to be rich in hits. Some 3.1% of all compounds tested hit in one or more screens of this group. Unless noted, calls come from the whole dose curve; as a rule, active = well fitted curve in the direction sought with a large enough effect; inconclusive = small, poorly fitted or top-dose-only effect, or another doubt; inactive = no such curve, though single readings can be large; an effect the other way counts as inactive or inconclusive. Potency is the fitted concentration of half-maximal effect.

SMILES	VDR inh	PLK1 PBD block	Tb PFK block	TDP1 inh	S-ASM inh	Pin1 inhibitor
Cn1c(CNC(=O)c2ccc(F)cc2)cc2ccccc21	-11.4%	-27.7%	-7.8%	3.0%	0.7%	62.7%
COc1cc(/C=C/[N+](=O)[O-])ccc1OCc1cccc(C(=O)O)c1	20µM*	5.97µM*	?	.	2.9%	28.2µM*
COc1ccc(N2CCN(CCCNC(=O)c3nnc(Cc4ccc(F)cc4)o3)CC2)cc1	21.4%	.	.	1.3%	.	-4.5%
CCC1Sc2ccc(S(=O)(=O)N3CCN(c4ccccc4)CC3)cc2NC1=O (stereo unspecified)	?	3.36µM*	0.5%	4.0%	-7.2%	32.0%
CC(=O)NC(c1ccccc1)c1cc(Cl)c2cccnc2c1O (stereo unspecified)	17.3%	-14.2%	-2.5%	1.8%	0.4%	36.0%
CC1CCN(C(=O)Cn2cc(SCC(=O)NCC3CCCO3)c3ccccc32)CC1 (stereo unspecified)	-8.0%	-2.2%	7.3%	0.0%	-0.5%	-4.6%
CN(Cc1cccs1)c1ncnc2ccc(-c3ccc4cn(C)nc4c3)cc12	.	.	.	.	.	20.4%
COc1cc(/C=C2\C(=O)N(c3cccc(C(=O)O)c3)N=C2C)ccc1OCc1ccccc1	.	1.06µM*	.	.	.	.
CCCn1c(SCC(=O)NC(=O)NC(C)(C)C)n[nH]c1=O	-14.3%	26.7µM*	-3.5%	3.0%	8.0%	1.8%
COc1ccc(C2Nc3ccccc3C(=O)N2CCc2ccccc2)cc1COc1ccc(NC(C)=O)cc1 (stereo unspecified)	.	.	.	0.5%	.	-2.7%
Cc1ccc(OCCn2c(C)c(/C=N/n3cnnc3)c3ccccc32)cc1	3.5%	1.4%	-3.7%	0.0%	-8.3%	-5.6%
O=c1[nH]c(=S)c2ncn(-c3ccccc3)c2[nH]1	?	26.7µM*	0.2%	-5.1%	-2.4%	-1.3%
COc1ccc(C2C(=O)N(C3CCC(C)CC3)CC(=O)N2CCc2ccccc2)cc1OC (stereo unspecified)	-7.6%	.	.	10.4%	.	-8.1%
CSc1ccc(/C=N/n2c(COc3ccccc3)n[nH]c2=S)cc1	2.3%	33.6µM*	2.8%	.	-8.7%	-4.3%
COc1ccc(CCNC(=O)c2ccc3nc(-c4ccco4)c(-c4ccco4)nc3c2)cc1OC	79.4µM*	26.7µM*	?	10µM*	360.9%	?
CNC(CC(=O)c1ccc([N+](=O)[O-])cc1)C(Cl)(Cl)Cl (stereo unspecified)	17.8µM*	2.67µM*	-1.5%	4.2%	-1.7%	-5.7%
COc1ccc(CNc2cc(-c3cccnc3)ncn2)c(OC)c1	31.6µM*	.	.	.	.	.
CCC(C)NC(=O)c1ccccc1NC(=O)C1COc2ccccc2O1 (stereo unspecified)	-1.3%	-1.0%	-3.5%	-7.7%	-3.0%	-0.6%
COc1ccc(-c2coc3cc(O)ccc3c2=O)c(OC)c1O	-1.9%	.	.	13.6%[56.1 µM]	.	.
NS(=O)(=O)c1cccc(NC(=S)NCc2ccc3c(c2)OCO3)c1	-8.2%	?	-0.7%	-1.2%	6.9%	-0.3%
CN1CCN(C(c2ccc(Cl)cc2)c2cc(Cl)c3cccnc3c2O)CC1 (stereo unspecified)	44.7µM*	2.38µM*	-20.2%	-5.1%	-0.7%	4.8%
CCN(c1ccccc1)S(=O)(=O)c1cc(CN2C(=O)c3cccnc3C2=O)ccc1OC	-9.9%	-4.9%	2.1%	3.9%	1.6%	1.1%
CCNC(=O)Nc1ccc2c(c1)c(=O)n(C)n2CC=C(C)C	.	-19.3%	.	.	.	.
CCOc1cc2[nH]c(=O)n(CCCCC(=O)N3CCN(c4ccc(OC)cc4)CC3)c(=O)c2cc1OCC	16.7%	.	.	-3.4%	.	0.3%
Nc1ccc2c(c1)C(=O)c1ccccc1-2	6.6%	-17.6%	.	.	-4.4%	-0.1%
SMILES	VDR inh	PLK1 PBD block	Tb PFK block	TDP1 inh	S-ASM inh	Pin1 inhibitor
CC(=O)OCCOc1nc(NC(C)C)nc(NC(C)C)n1	?	29.9µM*	1.2%	6.3%	0.0%	5.9%
Cc1nc(NC(C)c2ccccc2)sc1C(=O)Nc1ccccc1 (stereo unspecified)	-16.1%	23.8µM*	-1.8%	6.3%	-14.3%	-14.1%
CCn1c(SCC(=O)NCc2ccco2)nnc1-c1cccs1	0.8%	-8.1%	?	50.1µM*	-0.8%	26.3%
CCOC(=O)c1sc2nc3n(c(=O)c2c1C)CCC(C)CC3 (stereo unspecified)	-16.7%	29.9µM*	-7.8%	0.0%	-5.9%	3.8%
Cc1cccc(N2CCN(C(=O)c3cccn3-c3nnc(N4CCCCC4)s3)CC2)c1C	-1.0%	.	.	7.9%	.	1.6%
COc1ccc(/C=N/N=C2/NC(=O)C(CC(=O)O)S2)cc1OCc1ccccc1Cl (stereo unspecified)	-17.8%	-24.0%	22.5%	-14.9%	0.4%	5.1%
COc1ccc(OC(C)C(=O)Nc2cccc(OC)c2)cc1 (stereo unspecified)	0.7%	-6.3%	-9.4%	-2.3%	3.0%	0.5%
COc1cc2nc(C3CCC3)n(NC(=O)COc3ccccc3)c(=O)c2cc1OC	?	26.7µM*	-5.2%	-1.1%	-5.2%	3.7%
Cc1ccc(N2CC(C(=O)Nc3ccc(Br)cc3)CC2=O)cc1 (stereo unspecified)	1.4%	.	.	4.7%	.	-3.2%
CN(Cc1ccco1)c1ncncc1-c1ccccc1Cl	28.2µM*	.	.	.	.	.
Cc1c(/C=N/n2cnnc2)c2ccccc2n1CCOc1ccc(Cl)cc1	-4.6%	-3.1%	3.5%	-3.1%	35.5µM*	1.2%
CCN(C(=O)Cn1c(=O)oc2cc(S(=O)(=O)N3CCCCCC3)ccc21)c1cccc(C)c1	11.6%	.	.	-2.5%	.	-5.2%
Cc1ccc(S(=O)(=O)N2CCN(c3ccnc(-c4cccs4)n3)CC2)cc1	19.6%	.	.	.	.	-8.9%
CCCc1c(C)nc2ccccc2c1SCCC#N	-25.5%	21.2µM*	-0.4%	2.7%	0.8%	0.0%
COc1ccc(N2CC(NC(=O)C(c3ccccc3)c3ccccc3)CC2=O)cc1OC (stereo unspecified)	0.6%	.	.	-2.6%	.	4.4%
O=C(CNC(=O)c1ccccc1)OC(C(=O)Nc1ccc2c(c1)OCO2)c1ccccc1 (stereo unspecified)	.	.	.	0.2%	.	1.1%
O=C(Cn1cnc2c(OCc3ccccc3)ncnc21)NCc1ccccc1	?	23.8µM*	-9.6%	0.2%	-0.4%	1.5%
Cc1ccc(-c2cn3nc(-c4ccccc4)c(-c4ccccc4)nc3n2)cc1	-2.4%	?	-8.8%	.	264.0%	?
C=CCN1c2ccccc2[C@]23C[C@@H](C(=O)OC)N(S(=O)(=O)c4ccc(Br)cc4)C2=NC(C(=O)OC)=C(C(=O)OC)[C@H]13	.	.	.	7.1%[12.3 µM]	.	.
C=C(c1ccc(OCCO)cc1)c1ccc(OCCO)cc1	-12.5%	26.7µM*	-3.9%	1.1%	2.5%	-3.1%
CCOC(=O)Cc1nnc(NC(=O)C(CC)Sc2nncn2C)s1 (stereo unspecified)	-13.8%	-5.5%	-7.4%	0.0%	2.4%	-2.8%
COc1ccc(CN/C(C)=C(/C#N)C(N)=O)cc1OC	?	26.7µM*	0.9%	1.9%	5.5%	0.6%
Clc1ccc(C2=NNC(=NCc3ccc4c(c3)OCO4)SC2)cc1	?	16.8µM*	-0.7%	5.5%	-9.1%	4.2%
CC1(C)CC(=O)C(C=NCCCN2CCOCC2)=C(O)C1	-17.3%	29.9µM*	-3.8%	1.9%	4.8%	2.8%
Cn1cc(C(=O)NCCc2ccccc2)c(=O)c2cc(S(=O)(=O)N3CCOCC3)ccc21	?	29.9µM*	.	.	-5.0%	-6.5%
Cc1noc(C)c1-c1nccc(N(C)Cc2ccco2)n1	44.7µM*	.	.	.	.	.
Cc1cc(C)c2c(c1)/C(=C/C(=O)c1ccc(Br)s1)C(=O)N2	?	-14.6%	-1.6%	10.1%	-8.3%	-11.8%
C=CCN1C(=O)C(O)(CC(=O)c2ccc(OC)cc2OC)c2cc(Br)ccc21 (stereo unspecified)	-27.0%	8.44µM*	4.6%	2.8%	-7.4%	-6.2%
COc1ccc(CN=Cc2c(C(F)(F)F)[nH][nH]c2=O)cc1	-13.9%	26.7µM*	1.9%	-2.8%	0.5%	3.4%
